Compounds without any hit were thinned out: in the full panel of roughly 83,000, 20% have a hit.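 Single-dose data. Exposure time 48 hours. Values below 10 considered active.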 Active and inactive are the calls of the source.
Legend:
Test in all cases: NCI-60 one-dose screen, 48 h (100 = growth as untreated, 0 = no growth, -100 = all killed)
Settings in all cases: 10 µM unless noted
DU-145 prostate = tested on: DU-145 prostate
K-562 leukemia = tested on: K-562 leukemia
MALME-3M melanoma = tested on: MALME-3M melanoma
MDA-MB-231 breast = tested on: MDA-MB-231 breast
RXF 393 renal = tested on: RXF 393 renal
SF-268 CNS = tested on: SF-268 CNS
SF-295 CNS = tested on: SF-295 CNS
SF-539 CNS = tested on: SF-539 CNS
UACC-257 melanoma = tested on: UACC-257 melanoma
M14 melanoma = tested on: M14 melanoma
HCT-15 colon = tested on: HCT-15 colon
HT29 colon = tested on: HT29 colon
SNB-75 CNS = tested on: SNB-75 CNS
SNB-19 CNS = tested on: SNB-19 CNS
PC-3 prostate = tested on: PC-3 prostate
SK-MEL-5 melanoma = tested on: SK-MEL-5 melanoma
UACC-62 melanoma = tested on: UACC-62 melanoma
LOX IMVI melanoma = tested on: LOX IMVI melanoma
SK-MEL-28 melanoma = tested on: SK-MEL-28 melanoma
U251 CNS = tested on: U251 CNS

Measured: growth

CCOC(=O)c1c(C)oc2ncnc(Nc3ccc(C(=O)NCCc4ccccc4)cc3)c12
active: SNB-75 CNS 7.02%
inactive: DU-145 prostate 82.1% | K-562 leukemia 89% | MALME-3M melanoma 89.5% | MDA-MB-231 breast 85.7% | RXF 393 renal 71.8% | SF-268 CNS 74.1% | SF-295 CNS 90.4% | SF-539 CNS 58.9% | UACC-257 melanoma 79.7% | M14 melanoma 81.3% | HCT-15 colon 92.3% | HT29 colon 58.9% | SNB-19 CNS 84.1% | PC-3 prostate 59.2% | SK-MEL-5 melanoma 85.6% | UACC-62 melanoma 95% | LOX IMVI melanoma 75.2% | SK-MEL-28 melanoma 87.9%

CC(=O)Nc1nc(C)c(C(=O)N/N=C/c2cccs2)s1
inactive: DU-145 prostate 115% | K-562 leukemia 108% | MALME-3M melanoma 117% | MDA-MB-231 breast 89.3% | RXF 393 renal 113% | SF-268 CNS 97% | SF-295 CNS 96.2% | SF-539 CNS 99.3% | UACC-257 melanoma 109% | M14 melanoma 95.7% | HCT-15 colon 101% | HT29 colon 95% | SNB-19 CNS 96.8% | U251 CNS 98.6% | PC-3 prostate 101% | SK-MEL-5 melanoma 97.7% | UACC-62 melanoma 80.1% | LOX IMVI melanoma 93.2% | SK-MEL-28 melanoma 95.5%

CCCCCCCCCCCCCCCCNC(=S)N/N=C/c1ccc(O)cc1O
inactive: DU-145 prostate 79.2% | K-562 leukemia 70.3% | MALME-3M melanoma 100% | MDA-MB-231 breast 81% | RXF 393 renal 74.9% | SF-268 CNS 69% | SF-295 CNS 65.5% | SF-539 CNS 110% | UACC-257 melanoma 85.9% | M14 melanoma 61.8% | HCT-15 colon 50.7% | HT29 colon 37% | SNB-75 CNS 113% | SNB-19 CNS 89.1% | PC-3 prostate 63.5% | SK-MEL-5 melanoma 63.4% | UACC-62 melanoma 56.5% | LOX IMVI melanoma 60.6% | SK-MEL-28 melanoma 88.7%

COc1cc(-c2nc3c(c(C)nc4c3nnn4-c3ccccc3)c(=O)o2)cc(OC)c1OC
inactive: DU-145 prostate 111% | K-562 leukemia 106% | MALME-3M melanoma 104% | MDA-MB-231 breast 106% | RXF 393 renal 108% | SF-268 CNS 98.3% | SF-295 CNS 104% | SF-539 CNS 102% | UACC-257 melanoma 119% | M14 melanoma 98.6% | HCT-15 colon 113% | HT29 colon 115% | SNB-19 CNS 110% | U251 CNS 111% | PC-3 prostate 104% | SK-MEL-5 melanoma 106% | UACC-62 melanoma 102% | LOX IMVI melanoma 101% | SK-MEL-28 melanoma 101%

COc1cc(-c2cc3cnccc3c3nc(N)c4ccncc4c23)cc(OC)c1OC
inactive: DU-145 prostate 62.3% | K-562 leukemia 24.1% | MALME-3M melanoma 59.8% | MDA-MB-231 breast 42.9% | SF-268 CNS 49.4% | SF-295 CNS 67.3% | SF-539 CNS 38% | UACC-257 melanoma 92.2% | M14 melanoma 68.1% | HCT-15 colon 38.5% | HT29 colon 47.6% | SNB-19 CNS 53.3% | PC-3 prostate 37.3% | SK-MEL-5 melanoma 44.6% | UACC-62 melanoma 41.6% | LOX IMVI melanoma 36.1% | SK-MEL-28 melanoma 75.3%
active: RXF 393 renal 8.24% | SNB-75 CNS -2.5%

COc1nc(OC)nc(-c2cc(C(=O)c3ccc(Br)cc3)n3cc(C)cc(C)c23)n1
active: SNB-75 CNS -32.2% | LOX IMVI melanoma 3.88%
inactive: DU-145 prostate 76.3% | K-562 leukemia 91.1% | MALME-3M melanoma 54.1% | MDA-MB-231 breast 49.8% | RXF 393 renal 11.9% | SF-268 CNS 55.4% | SF-295 CNS 48.7% | SF-539 CNS 26.2% | UACC-257 melanoma 94.8% | M14 melanoma 90.3% | HCT-15 colon 90.7% | HT29 colon 74.9% | SNB-19 CNS 28.9% | PC-3 prostate 72.5% | SK-MEL-5 melanoma 87.8% | UACC-62 melanoma 92.1% | SK-MEL-28 melanoma 84.7%

Cc1cc2cn3c4ccc(O)cc4nc(N)c3c2cc1C
inactive: MALME-3M melanoma 39.6% | MDA-MB-231 breast 27.3% | RXF 393 renal 41.1% | SF-268 CNS 12.9% | SF-539 CNS 11.4% | UACC-257 melanoma 53.1% | SNB-19 CNS 29.1% | PC-3 prostate 25.4% | UACC-62 melanoma 46.9% | LOX IMVI melanoma 27.4%
active: DU-145 prostate 4.25% | K-562 leukemia -14.9% | SF-295 CNS 1.42% | M14 melanoma 4.96% | HCT-15 colon 7.85% | HT29 colon -65.6% | U251 CNS -5.52% | SK-MEL-5 melanoma -62.4% | SK-MEL-28 melanoma -4.38%

COc1cc2ncnc(-n3ncc4cc(NC(=O)Nc5ccc(Cl)c(C)c5)ccc43)c2cc1OC
inactive: DU-145 prostate 101% | K-562 leukemia 90.5% | MALME-3M melanoma 82.8% | MDA-MB-231 breast 98.9% | RXF 393 renal 99.4% | SF-268 CNS 102% | SF-295 CNS 96.9% | SF-539 CNS 59.7% | UACC-257 melanoma 102% | M14 melanoma 79.3% | HCT-15 colon 103% | HT29 colon 73.6% | SNB-75 CNS 82.7% | SNB-19 CNS 109% | PC-3 prostate 65.6% | SK-MEL-5 melanoma 88% | UACC-62 melanoma 88.9% | LOX IMVI melanoma 98% | SK-MEL-28 melanoma 80.5%

O=c1c(N=Nc2nccs2)c(-c2ccccc2)[nH]n1-c1nc(-c2ccccc2)cs1
inactive: DU-145 prostate 43.8% | K-562 leukemia 32.4% | MALME-3M melanoma 72% | MDA-MB-231 breast 53.1% | RXF 393 renal 65.2% | SF-268 CNS 32.3% | SF-295 CNS 25% | SF-539 CNS 39.7% | UACC-257 melanoma 39.6% | M14 melanoma 28.3% | HCT-15 colon 19.5% | HT29 colon 32.2% | SNB-75 CNS 61% | SNB-19 CNS 24.4% | PC-3 prostate 32.8% | SK-MEL-5 melanoma 15.2% | UACC-62 melanoma 12.3% | LOX IMVI melanoma 44.3% | SK-MEL-28 melanoma 47.1%

CCOC(=O)/C(C#N)=C(/CC)OCC
inactive: DU-145 prostate 106% | K-562 leukemia 89% | MALME-3M melanoma 92.6% | MDA-MB-231 breast 107% | RXF 393 renal 114% | SF-268 CNS 93.1% | SF-295 CNS 101% | SF-539 CNS 113% | UACC-257 melanoma 99.9% | M14 melanoma 95.5% | HCT-15 colon 109% | HT29 colon 103% | SNB-75 CNS 90.8% | SNB-19 CNS 106% | PC-3 prostate 93.6% | SK-MEL-5 melanoma 110% | UACC-62 melanoma 110% | LOX IMVI melanoma 91.4% | SK-MEL-28 melanoma 106%

COC(=O)c1ccc2[nH]c(O)c(C(=Nc3ccc(N(C)C(=O)CN4CCN(C)CC4)cc3)c3ccc4c(c3)OCO4)c2c1
active: DU-145 prostate 7.84% | K-562 leukemia 4.82% | MALME-3M melanoma -5.19% | RXF 393 renal -56.9% | SF-539 CNS -19% | HCT-15 colon 8.49% | HT29 colon 4.28% | SNB-75 CNS -1.84% | LOX IMVI melanoma 6.8%
inactive: MDA-MB-231 breast 12.5% | SF-268 CNS 11.5% | SF-295 CNS 27.5% | UACC-257 melanoma 31.5% | M14 melanoma 10.5% | SNB-19 CNS 14% | PC-3 prostate 19.3% | SK-MEL-5 melanoma 10.1% | UACC-62 melanoma 31.8% | SK-MEL-28 melanoma 20.8%

COc1ccc(-c2nc(Nc3nc4ccccc4[nH]3)nc(N)c2C#N)cc1
inactive: DU-145 prostate 108% | K-562 leukemia 97.2% | MALME-3M melanoma 106% | MDA-MB-231 breast 91.9% | RXF 393 renal 134% | SF-268 CNS 99% | SF-295 CNS 114% | SF-539 CNS 97.2% | UACC-257 melanoma 108% | M14 melanoma 99.5% | HCT-15 colon 101% | HT29 colon 96% | SNB-19 CNS 98.1% | U251 CNS 110% | PC-3 prostate 88.1% | SK-MEL-5 melanoma 95.3% | UACC-62 melanoma 89.3% | LOX IMVI melanoma 93.9% | SK-MEL-28 melanoma 114%

COC1NC(Cl)=C(C#N)C(C#N)(C#N)C1(C)C (stereo not drawn)
inactive: DU-145 prostate 94.2% | K-562 leukemia 77.1% | MALME-3M melanoma 146% | MDA-MB-231 breast 88.6% | SF-268 CNS 122% | SF-295 CNS 115% | SF-539 CNS 92.3% | UACC-257 melanoma 102% | M14 melanoma 59.1% | HCT-15 colon 121% | HT29 colon 108% | SNB-75 CNS 105% | SNB-19 CNS 115% | PC-3 prostate 122% | SK-MEL-5 melanoma 111% | UACC-62 melanoma 98.9% | LOX IMVI melanoma 98.7% | SK-MEL-28 melanoma 124%
active: RXF 393 renal 3.25%

O=C(CCC(=O)N(CCO)CCO)N(CCO)CCO
inactive: DU-145 prostate 107% | K-562 leukemia 96% | MALME-3M melanoma 103% | MDA-MB-231 breast 109% | RXF 393 renal 113% | SF-268 CNS 108% | SF-295 CNS 96.4% | SF-539 CNS 101% | UACC-257 melanoma 101% | M14 melanoma 99.5% | HCT-15 colon 94.9% | HT29 colon 98.6% | SNB-19 CNS 108% | U251 CNS 105% | PC-3 prostate 100% | SK-MEL-5 melanoma 114% | UACC-62 melanoma 109% | LOX IMVI melanoma 101% | SK-MEL-28 melanoma 106%

COc1ccc(C2CC(=O)c3c(O)cc(OC4OC(COC5OC(C)C(O)C(O)C5O)C(O)C(O)C4O)cc3O2)cc1O (stereo not drawn)
inactive: DU-145 prostate 136% | K-562 leukemia 167% | MALME-3M melanoma 96.1% | MDA-MB-231 breast 111% | RXF 393 renal 111% | SF-268 CNS 112% | SF-295 CNS 87.8% | SF-539 CNS 98.7% | UACC-257 melanoma 95.5% | M14 melanoma 98.7% | HCT-15 colon 101% | HT29 colon 102% | SNB-75 CNS 82.1% | SNB-19 CNS 110% | SK-MEL-5 melanoma 104% | UACC-62 melanoma 111% | LOX IMVI melanoma 107% | SK-MEL-28 melanoma 124%

COc1ccc2c(c1)cn1c3ccc(O)cc3[nH]c(=O)c21
active: K-562 leukemia -5.1% | RXF 393 renal -3.01% | SF-539 CNS -4.58% | HCT-15 colon 2.24% | HT29 colon -43.1% | LOX IMVI melanoma 3.95%
inactive: DU-145 prostate 15.4% | MALME-3M melanoma 62.5% | MDA-MB-231 breast 25.5% | SF-268 CNS 16.9% | SF-295 CNS 22.5% | UACC-257 melanoma 51.4% | M14 melanoma 14.7% | SNB-19 CNS 21.7% | U251 CNS 10.5% | PC-3 prostate 11% | SK-MEL-5 melanoma 13% | UACC-62 melanoma 39% | SK-MEL-28 melanoma 27.9%
